Where two headings read alike, the source gives them in different places.

This passage reports potency estimated from few doses results from publication PMC11062922 (Nature Chemical Biology, 2023).

Parameters in all cases: species or system human, MV4-11 + K-562 + COLO205 + SK-N-BE2 + OVCAR-8
In assay [1] the test system is MTHFD1. The conditions noted are these: read-out: apparent Kd; compound concentrations: 100 nM and 1000 nM (sheet 'Samples'), CATDS: 0.41943372694081998; n = 1.
In assay [2] the test system is TNK1. The note with it: read-out: apparent Kd; compound concentrations: 100 nM and 1000 nM (sheet 'Samples'), CATDS: 0.618875790720404; n = 1.
The test system of assay [3] is NQO2. The conditions noted are these: read-out: apparent Kd, n = 1.
Assay [4] relates to NNT. The conditions noted are these: read-out: apparent Kd; compound concentrations:100 nM and 1000 nM (sheet 'Samples'); n = 1.
Assay [5] deals with PBK. The conditions noted are these: read-out: apparent Kd, n = 1.
Assay [6] deals with MAPK14. The conditions noted are these: read-out: apparent Kd, n = 1.
Assay [7] deals with MAPKAPK2. The conditions noted are these: read-out: apparent Kd, n = 1.
The test system of assay [8] is PHKG2. The conditions noted are these: read-out: apparent Kd; compound concentrations:100 nM and 1000 nM (sheet 'Samples'); n = 1.
For assay [9], the system named is PIM2. The conditions noted are these: read-out: apparent Kd; compound concentrations:100 nM and 1000 nM (sheet 'Samples'); n = 1.
Assay [10] deals with PIM3. The note with it: read-out: apparent Kd; compound concentrations:100 nM and 1000 nM (sheet 'Samples'); n = 1.
Assay [11] concerns PKN3. The conditions noted are these: read-out: apparent Kd; compound concentrations:100 nM and 1000 nM (sheet 'Samples'); n = 1.
Assay [12] deals with RIPK2. The conditions noted are these: read-out: apparent Kd, n = 1.
In assay [13] the test system is NLK. The conditions noted are these: read-out: apparent Kd, n = 1.
Assay [14] has as its system PKM. The note with it: read-out: apparent Kd; compound concentrations:100 nM and 1000 nM (sheet 'Samples'); n = 1.
Assay [15] concerns STK4. The conditions noted are these: read-out: apparent Kd; compound concentrations: 100 nM and 1000 nM (sheet 'Samples'), CATDS: 0.289467796660549; n = 1.
Assay [16] has as its system TNIK. The note with it: read-out: apparent Kd; compound concentrations: 100 nM and 1000 nM (sheet 'Samples'), CATDS: 0.457886576185151; n = 1.
In assay [17] the test system is PIK3C3. The conditions noted are these: read-out: apparent Kd; compound concentrations:100 nM and 1000 nM (sheet 'Samples'); n = 1.
Assay [18] relates to STK16. The note with it: read-out: apparent Kd, n = 1.
Assay [19] deals with RIPK3. The conditions noted are these: read-out: apparent Kd; compound concentrations: 100 nM and 1000 nM (sheet 'Samples'), CATDS: 0.12404115210191501; n = 1.
In assay [20] the test system is TESK2. The conditions noted are these: read-out: apparent Kd, compound concentrations: 100 nM and 1000 nM (sheet 'Samples'), n = 1.
Assay [21] concerns TGFBR2. The note with it: read-out: apparent Kd, compound concentrations: 100 nM and 1000 nM (sheet 'Samples'), n = 1.
The test system of assay [22] is TGFBR1. The note with it: read-out: apparent Kd; compound concentrations:100 nM and 1000 nM (sheet 'Samples'); n = 1.
Assay [23] deals with PIK3CB. The note with it: read-out: apparent Kd, n = 1.
In assay [24] the test system is PIK3CD. The conditions noted are these: read-out: apparent Kd, n = 1.
In assay [25] the test system is PI4KB. The note with it: read-out: apparent Kd; compound concentrations: 100 nM and 1000 nM (sheet 'Samples'), CATDS: 0.55367516713285103; n = 1.
Where [26] appears, read: compound concentrations: 100 nM and 1000 nM (sheet 'Samples'), CATDS: 1.
[27] abbreviates: compound concentrations:100 nM and 1000 nM (sheet 'Samples').

As to `Cc1cc(NCC(c2ccccc2)c2ccccc2)nc(NCc2ccc(C(F)(F)F)cc2)n1` [GW497681X], the figures for the potency estimated from few doses in assay [1] and in [2] were 2.04 µM and 0.909 µM, respectively.

As for `COc1c(C(N)=O)cc(-c2ccc(Cl)cc2)cc1-c1ccc(S(N)(=O)=O)cc1` [GSK711701A], the potency estimated from few doses in assay [3] (setting [26]) is 1.49 µM.

Regarding `Fc1cccc(COc2ccc(Nc3ncnc4sc(-c5cccs5)cc34)cc2Cl)c1` [GW684626B], the potency estimated from few doses in assay [4] was 1.21 µM.

For `N#Cc1cccc(C(=O)c2cnn(-c3ccc(F)cc3)c2N)c1` [RO1153321-000], in assay [5] (setting [26]), the potency estimated from few doses is 1.73 µM.

`COc1cccc(-c2nc(-c3ccccc3)[nH]c2-c2ccncc2)c1` [SB-610250]: the potency estimated from few doses in assay [6] (setting [27]) is 1.05 µM; in assay [7] (setting [27]), 1.48 µM; in [3] (setting [27]), 0.131 µM; in assay [8], 2.34 µM; in [9] it was 1.94 µM; in [10], 1.43 µM. The values for the potency estimated from few doses in [11] and in assay [12] (setting [27]) were 1.32 µM and 0.204 µM, respectively.

As to `Cn1ncc2cc(-c3cnc(N)c(Cl)c3N3CCC4(CCNC4=O)CC3)ccc21` [CCT251921], the potency estimated from few doses in [5] (setting [27]) is 1.57 µM.

As for `O=C(Nc1n[nH]c2cc(-c3cccc(F)c3)ccc12)C1CC1` [SB-735464], the potency estimated from few doses in assay [13] (setting [27]) was 1.81 µM; in assay [14], 2.13 µM.

Take `COc1cc(Nc2nccc(N3CCC(NC(=O)c4cc5ccccc5s4)C3)n2)cc(OC)c1OC` (centres unmarked) [GSK1379760A]: the potency estimated from few doses in [3] (setting [26]) was 1.03 µM.

Regarding `O=C(Nc1n[nH]c2cc(-c3cccc(F)c3F)ccc12)C1CC1` [SB-733894], the potency estimated from few doses was 1.86 µM in assay [13] (compound concentrations: 100 nM and 1000 nM (sheet 'Samples'), CATDS: 0.29749178894258499); 1.99 µM in assay [15]; 0.808 µM in assay [16].

For `Nc1n[nH]c2ncc(-c3ccccc3)cc12` [SB-517081_KCGS], the potency estimated from few doses is 1.59 µM in assay [6] (setting [27]), 1.32 µM in assay [17] and 1.63 µM in [18] (setting [27]).

On to `Cc1cc(-c2cnc(N)c3c(-c4ccc5scnc5c4)csc23)n(C)n1` [GSK843], for which the potency estimated from few doses is 0.168 µM in assay [13] (compound concentrations: 100 nM and 1000 nM (sheet 'Samples'), CATDS: 0.25956792289458103); 0.0156 µM in [12] (compound concentrations: 100 nM and 1000 nM (sheet 'Samples'), CATDS: 0.78129176750212304); 1.43 µM in assay [19]; 1.75 µM in assay [18] (compound concentrations: 100 nM and 1000 nM (sheet 'Samples'), CATDS: 0.11776221232306); 1.43 µM in assay [20] (CATDS: 0.123939134013601); 0.616 µM in assay [21] (CATDS: 0.16011510960484199).

Regarding `Cl.Cn1c(=O)c(Oc2ccc(F)cc2)cc2cnc(NC3CCOCC3)nc21` [RO3304882-001], the potency estimated from few doses in assay [6] (setting [26]) was 1.03 µM.

As for `FC(F)(F)c1ccc(-c2cc(-c3c[nH]nc3-c3ccccn3)ccn2)cc1` [GW599550X], the potency estimated from few doses in [3] (setting [27]) was 1.07 µM; in assay [22], 1.52 µM.

Consider `OCCCNc1nccc(-c2c(-c3cccc(C(F)(F)F)c3)nn3cc(C(F)(F)F)ccc23)n1` [GW630813X], for which the potency estimated from few doses in [6] (compound concentrations: 100 nM and 1000 nM (sheet 'Samples'), CATDS: 0.49980022483794101) was 1.06 µM; in assay [7] (compound concentrations: 100 nM and 1000 nM (sheet 'Samples'), CATDS: 0.50019993493019099) it was 1.06 µM.

On to `O=c1[nH]c2cc(Nc3ccc(F)cc3F)ccc2n1CC1CCCCC1` [BI00601000], for which the potency estimated from few doses in assay [6] (compound concentrations: 100 nM and 1000 nM (sheet 'Samples'), CATDS: 0.69333991182184596) is 0.0276 µM; in [7] (compound concentrations: 100 nM and 1000 nM (sheet 'Samples'), CATDS: 0.39097535171865) it was 0.0972 µM.

Take `COc1cccc(-c2cc(-c3c[nH]nc3-c3ccccn3)ccn2)c1` [GW680338X]: the potency estimated from few doses in assay [3] (setting [27]) was 0.424 µM.

Take `Cc1ccccc1Cn1ccn2c(=O)cc(N3CCOCC3)nc12` [GSK2269905A]: the potency estimated from few doses is 0.0419 µM in [23] (compound concentrations: 100 nM and 1000 nM (sheet 'Samples'), CATDS: 0.94535386241692498); 1.41 µM in [20] (CATDS: 0.33988229357461403).

For the molecule `COc1ccc(Nc2nccc(N3CCC(NC(=O)c4cccc(NC(C)=O)c4)C3)n2)cc1` (centres unmarked) [GSK1379732A], the potency estimated from few doses in [24] (setting [26]) is 0.141 µM.

For the molecule `COC(=O)C(NC(=O)NC1CCN(c2ccnc(Nc3ccc(F)cc3)n2)C1)c1ccccc1` (centres unmarked) [GSK1379712_KCGS], the potency estimated from few doses was 0.946 µM in assay [25] and 1.4 µM in assay [21] (CATDS: 0.45581202141121302).

Consider `C[C@H]1CC[C@@H](C(=O)Nc2ccccc2)CN1c1cc(-c2ccc3c(N)n[nH]c3c2)nc(N)n1` [GSK2283293_KCGS], for which the potency estimated from few doses is 1.13 µM in assay [23] (setting [27]) and 0.168 µM in assay [24] (setting [27]).
